# Source: PubChem BioAssay (NCATS)
# Records with an inconclusive call do not appear. Entries that show only a call come without a potency. Active and inactive are the calls of the source. The call rests on the fitted dose curve; in most records, active means well fitted inhibition curve with a large enough effect; inconclusive means small, poorly fitted or top-dose-only effect; inactive means flat fitted curve, though single readings scatter.
# Biological target: Aldehyde dehydrogenase, mitochondrial (Homo sapiens) (UniProt P05091)
# Assay: qHTS for Inhibitors of the Aldehyde Dehydrogenase Family (ALDH2) Primary screen (AID 2061308); further: nearly all actives have a fitted effect of over 55% in size
# Conditions: ALDH2 enzyme inhibition qHTS, 1536-well; series mostly up to 56 µM
Compound,Potency,"activity change, negative = inhibition"
CC(=O)O[C@H]1CC[C@H](C)[C@@]2(C)[C@H](OC(C)=O)c3c(C)coc3C(=O)[C@H]12,inactive,–
CCOc1ccc(S(=O)(=O)N2CCCCCC2)c2ccccc12,inactive,–
O=C(NCc1ccccc1-c1ccccc1C(=O)NCCc1ccccn1)OCc1ccccc1,inactive,–
CC(=O)O[C@H]1CC(C)(C)CC2[C@@]13[C@H](O)C[C@]1(C)[C@@]2(CCC2[C@@]4(C)CC[C@H](O[C@@H]5OC[C@H](O[C@@H]6O[C@H](CO)[C@@H](O)[C@H](O)[C@H]6O[C@@H]6OC[C@@H](O)[C@H](O)[C@H]6O)[C@H](O)[C@H]5O[C@@H]5O[C@H](CO)[C@@H](O)[C@H](O)[C@H]5O)C(C)(C)C4CC[C@]21C)O[C@@H]3O (some centres undefined),inactive,–
CC(=O)C1(C)CCC2C3C=C(C)C4=CC(=O)CCC4(C)C3CCC21C (centres undefined),inactive,–
O=C1CC[C@H](C(=O)N2CCCCC2)N1,inactive,–
C=C1CCC(OC(C)=O)C2(C)CC3OC(=O)C(C)=C3CC12 (centres undefined),inactive,–
CC(C)C1C(OC(=O)/C=C/c2ccccc2)CC2(C)OC2CCC2(C)OC2C1O (centres undefined),inactive,–
CC(=O)O[C@@H]1[C@@H](OC(=O)/C=C/c2ccccc2)[C@@H](OC(C)=O)[C@H](O[C@H]2[C@@H]3C=CO[C@@H](O[C@@H]4O[C@H](CO)[C@@H](O)[C@H](O)[C@H]4O)[C@@H]3[C@@]3(CO)O[C@@H]23)O[C@H]1C,inactive,–
CC(=O)O[C@@H]1[C@H](O[C@@H]2O[C@@H](CO)[C@H](O)[C@H]2O)[C@@H](O[C@@H]2O[C@@H](C)[C@H](O[C@@H]3OC[C@@H](O)[C@H](O)[C@H]3O)[C@@H](O)[C@H]2O)[C@H](OC(=O)[C@]23CCC(C)(C)C[C@H]2C2=CCC4[C@@]5(C)CC[C@H](O[C@@H]6O[C@H](C(=O)O)[C@@H](O)[C@H](O)[C@H]6O[C@@H]6O[C@H](CO)[C@H](O)[C@H](O)[C@H]6O)[C@@](C)(C=O)C5CC[C@@]4(C)[C@]2(C)C[C@H]3O)O[C@@H]1C (some centres undefined),–,-0.326% [at 11.2 µM] (inactive)
C=C(C)C1CCC2(C(=O)O)CCC3(C(=O)O)C(CCC4C5(C)CCC(O)C(C)(C(=O)O)C5CCC43C)C12 (centres undefined),inactive,–
COC(=O)[C@]1(C)CCC[C@@]2(C)C(=O)CC[C@H]3C(=O)C=C(CC[C@@H]21)C3O (some centres undefined),inactive,–
CC(=O)OC1CCC2(C)C(CCC3(C)C2CC=C2C4C(C)C(C)CCC4(C)CCC23C)C1(C)C(=O)O (centres undefined),inactive,–
COc1ccc(C[C@H]2COC(=O)[C@@H]2Cc2ccc(O[C@@H]3O[C@H](CO)[C@@H](O)[C@H](O)[C@H]3O)c(OC)c2)cc1OC,inactive,–
COc1ccc(/C=C/C(=O)O[C@@H]2[C@@H](O)[C@H](C)O[C@@H](OC3C4C=COC(O[C@@H]5O[C@H](CO)[C@@H](O)[C@H](O)[C@H]5O)C4C4(CO)OC34)[C@@H]2O)cc1OC (some centres undefined),inactive,–
C=C(C)C1CC(O)C(C)C12CC(O)C1(C)OC1C2O (centres undefined),inactive,–
C=C1C(=O)O[C@@H]2[C@H]1CCC(C)=C(CCC(=O)O)[C@@]2(C)O,inactive,–
O=C(C[C@@H]1C(C(=O)O)=CO[C@@H](O[C@@H]2O[C@H](CO)[C@@H](O)[C@H](O)[C@H]2O)/C1=C\CO)OCCc1ccc(O)cc1,inactive,–
C=C(C)C(C)C1OC23CC4(CO2)C(CCC2C5(C)CCC(OC6OCC(O)C(OC7OC(CO)C(O)C(OC8OCC(O)C(O)C8O)C7O)C6OC6OC(CO)C(O)C6O)C(C)(C)C5CCC24C)C3C(C)(O)C1OC(C)=O (centres undefined),inactive,–
CC1=C(CO)CC(C(C)C2CCC3C4CC=C5CC(OC6OC(COC7OC(CO)C(O)C(O)C7O)C(O)C(O)C6O)CC(O)C5(C)C4CCC23C)OC1=O (centres undefined),inactive,–

Compound,Potency,"activity change, negative = inhibition"
CCC[C@@H](NC(=O)N1C(=O)C(CC)(CC)[C@@H]1Oc1ccc(C(=O)N2CCN(C)CC2)cc1)c1ccc2c(c1)OCO2,inactive,–
C=C1CC23CC(=O)C4C(CO)(CO)CCCC4(C)C2CCC1C3 (centres undefined),inactive,–
COC(=O)C1=COC(OC2OC(CO)C(O)C(O)C2O)C2C(C)C(OC(C)=O)C(OC(=O)c3ccccc3)C12 (centres undefined),inactive,–
Cc1ccc(OC[C@H](O)[C@H](C)NC(C)C)c2c1CCC2,inactive,–
Nc1nc2c(s1)CCN(Cc1ccc(Cl)cc1)CC2,inactive,–
C[C@H](C(=O)NC1CCCC1)N(C(=O)Cn1nnc(-c2ccc3c(c2)OCO3)n1)C1CCCCC1,inactive,–
CNc1nc(Nc2cn(C(C)(C)C#N)nc2C)ncc1C(F)(F)F,inactive,–
C=C1CC2OC(=O)C(COC)C2C(OC(=O)/C(C)=C\C)CC2(C)OC1=CC2=O (centres undefined),inactive,–
CC(NC(=O)C(O)C(C)C)C(=O)NC1C(=O)N(C)CCc2ccccc21 (centres undefined),inactive,–
C[C@@H]1O[C@@H](O[C@H]2[C@H](OC(=O)C34CCC5(C)C(=CCC6C7(C)CC(O)C(O[C@@H]8O[C@H](C(=O)O)[C@@H](O)[C@H](O)[C@H]8O)C(C)(C(=O)O)C7CCC65C)C3CC(C)(C)CC4O)O[C@H](C)[C@@H](O)[C@@H]2O)[C@H](O)[C@@H](O[C@@H]2OC[C@](O)(CO)[C@H]2O[C@@H]2O[C@H](CO)[C@@H](O)[C@H](O)[C@H]2O)[C@H]1O (some centres undefined),–,0.837% [at 11.2 µM] (inactive)
CC(=O)c1ccc(O[C@@H]2O[C@H](CO[C@@H]3OC[C@@H](O)[C@H](O)[C@H]3O)[C@@H](O)[C@H](O)[C@H]2O)cc1,inactive,–
CCOC(=O)c1cc(C#N)c(N2CCC(C(=O)NS(=O)(=O)Cc3ccccc3)CC2)nc1C,inactive,–
C[C@]1(OC(=O)/C=C/c2ccc(O)cc2)C[C@@H](O)[C@]2(O)C=CO[C@@H](O[C@@H]3O[C@H](CO)[C@@H](O)[C@H](O)[C@H]3O)C12 (some centres undefined),inactive,–
CC(=O)OC1C(OC(=O)c2ccccc2)C2C(C)(C)CC(=O)CC2(C)C23CCC(C)(C2)C(O)CC13 (centres undefined),inactive,–
CC(C)c1ccc(CO)cc1O[C@@H]1O[C@H](CO)[C@@H](O)[C@H](O)[C@H]1O,inactive,–
O=C(O)CCc1cccc(O[C@@H]2O[C@H](CO)[C@@H](O)[C@H](O)[C@H]2O)c1O,inactive,–
CO[C@H]1C=C2C(CC[C@H](O[C@@H]3O[C@H](CO)[C@@H](O)[C@@H](O)[C@H]3O)C2(C)C)[C@]2(C)CC[C@]3(C)C([C@H](C)C(O)C(C=C(C)C)O[C@@H]4O[C@H](CO)[C@@H](O)[C@@H](O)[C@H]4O)CC[C@@]3(C)C12 (some centres undefined),inactive,–
CCNC1(C(N)=O)CN(c2nc(C)nc3c(-c4ccc(Cl)cc4)c(-c4ccccc4Cl)nn23)C1,inactive,–
C=CC1C(O[C@@H]2O[C@H](CO)[C@@H](O)[C@H](O)[C@H]2O)OC=C(C(=O)OC)C1Cc1nccc2c1[nH]c1ccccc12 (some centres undefined),inactive,–
